For assay [1], the system named is HaCat. Briefly: Cytotoxic Profiling of Annotated Libraries Using Quantitative High-Throughput Screening (AID 1296008). Further: nearly all actives have a fitted effect of over 60% in size. The settings on record: Five cell lines viability, CellTiter-Glo ATP luminescence, 48-72 h; max response: stronger effect = lower value. The method in brief: (§1)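 Cells exposed to compounds for 48 or 72 hr at 37 degrees Celsius. Viability read as ATP-coupled luminescence with CellTiter-Glo after 10 min at room temperature.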

In a further assay the test system is KB-3-1. The assay is described as above. To be noted: Five cell lines viability, CellTiter-Glo ATP luminescence, 48-72 h; max response: stronger effect = lower value. The essentials:
as §1

In a further assay the test system is NIH3T3. The assay is described as above. To be noted: Five cell lines viability, CellTiter-Glo ATP luminescence, 48-72 h; max response: stronger effect = lower value. The essentials: as §1
Assay [2] concerns HACAT. Briefly: qHTS assay to identify novel small-molecules to repurpose for Merkel cell carcinoma treatment (AID 1296009). Further: nearly all actives have a fitted effect of over 60% in size. To be noted: MCC and control cell lines, CellTiter-Glo viability, 72 h; series mostly up to 44.8 µM. The essentials: (§2)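 CellTiter-Glo luminescence after 72 hr compound exposure at 37 degree celsius gave cell viability. Libraries NPC and MIPE were run as 8- and 11-point dose responses; RLUs normalized to DMSO (negative) and no-cell (cytotoxicity) controls.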

In assay [3] the test system is HEK293T. The assay is described as above. To be noted: MCC and control cell lines, CellTiter-Glo viability, 72 h; at 44.8 µM (top of the series) unless noted. The method in brief: as §2
For another assay, the system named is MCC-13. Described as above. To be noted: MCC and control cell lines, CellTiter-Glo viability, 72 h; series mostly up to 46 µM. The essentials: as §2
A further assay has as its system MCC-26. The assay is described as above. The settings on record: MCC and control cell lines, CellTiter-Glo viability, 72 h; series mostly up to 46 µM. The method in brief:
as §2

The subject of the next assay is MKL-1. The description is as above. To be noted: MCC and control cell lines, CellTiter-Glo viability, 72 h; series mostly up to 46 µM. The essentials: as §2
The next assay concerns MKL-2. The assay is described as above. To be noted: MCC and control cell lines, CellTiter-Glo viability, 72 h; series mostly up to 46 µM. The essentials: as §2
The subject of another assay is UISO. The assay is described as above. To be noted: MCC and control cell lines, CellTiter-Glo viability, 72 h; series mostly up to 46 µM. The method in brief:
as §2

The subject of a further assay is WaGa. The description is as above. The settings on record: MCC and control cell lines, CellTiter-Glo viability, 72 h; series mostly up to 46 µM. The method in brief:
as §2

The subject of another assay is C33A. Briefly: Primary qHTS to identify gynecologic anti-cancer compounds using libraries of approved drugs and bioactive compounds (AID 1345084). Further: nearly all actives have a fitted effect of over 55% in size. To be noted: Gynecologic cancer cell panel viability, ATPlite luminescence, 48 h; series mostly up to 57.5 µM. The method in brief: (§3)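 ATP-based viability (ATPlite), 1,000 cells/well, 16 h pre-incubation, 48 h compound at 37 C, 5% CO2, 15 min RT before read.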

Another assay has as its system CASKI. The description is as above. The settings on record: Gynecologic cancer cell panel viability, ATPlite luminescence, 48 h; series mostly up to 57.5 µM. The method in brief: as §3
A further assay deals with Es-2. The assay is described as above. The settings on record: Gynecologic cancer cell panel viability, ATPlite luminescence, 48 h; series mostly up to 57.5 µM. The method in brief: as §3
In another assay the test system is HeLa. The description is as above. To be noted: Gynecologic cancer cell panel viability, ATPlite luminescence, 48 h; series mostly up to 57.5 µM. The method in brief:
as §3

The subject of assay [4] is Hek293T. Described as above. To be noted: Gynecologic cancer cell panel viability, ATPlite luminescence, 48 h, control line for the selectivity index; series mostly up to 57.5 µM. The essentials: as §3
A further assay concerns JEG-3. The assay is described as above. To be noted: Gynecologic cancer cell panel viability, ATPlite luminescence, 48 h; series mostly up to 57.5 µM. The essentials: as §3
The test system of the next assay is OV90. The description is as above. To be noted: Gynecologic cancer cell panel viability, ATPlite luminescence, 48 h; series mostly up to 57.5 µM. The method in brief:
as §3

A further assay deals with CAOV3. The assay is described as above. The settings on record: Gynecologic cancer cell panel viability, ATPlite luminescence, 48 h; series mostly up to 57.5 µM. The method in brief:
as §3

“And” between values parts separate entries of the source, which are not always exact repeats. Equal entries are not always repeated. Records with an inconclusive call do not appear. Unmarked numbers belong to inactive results. The source made the active and inactive calls. The call rests on the fitted dose curve; in most records, active means well fitted curve in the direction sought with a large enough effect; inconclusive means small, poorly fitted or top-dose-only effect, or another doubt; inactive means no such curve, though single readings can be large; an effect the other way counts as inactive or inconclusive.
On the % scale 0 is the no-effect control and ±100 the full control effect; potency means the concentration at half of the fitted maximal effect.

As for `O=C(O)[C@H](Cc1c[nH]c2ccccc12)N1C(=O)c2ccccc2C1=O`, in the assay with HaCat [1], the outcome was inactive. For the same compound, the max response in the assay on KB-3-1 is 3.99%; in the assay with NIH3T3, 4.64%. The Potency result in the assay with HACAT [2], with MCC-13, in the assay on MCC-26, with MKL-1, with MKL-2 and with UISO was “inactive” throughout. Moreover, the Potency result in the assay on WaGa was “inactive”. In addition, the outcome in the assay with HEK293T [3] was “inactive [at 92 µM]”.

For `CC=CC1=C(C(=O)O)N2C(=O)[C@H](NC(=O)[C@H](N)c3ccc(O)cc3)[C@@H]2SC1`, the results for the max response in the assay with HaCat [1], with KB-3-1 and in the assay on NIH3T3 were -17%, 1.31% and 1.07%, respectively. In addition, the Potency result with MCC-13, in the assay with MCC-26, with MKL-1, in the assay with MKL-2, in the assay with UISO and in the assay with WaGa was “inactive” each time.

With `CCOc1cc2ncc(C#N)c(Nc3ccc(F)c(Cl)c3)c2cc1NC(=O)C=CCN(C)C`, the Potency in the assay on HaCat [1] was 16.6 nM (active); in the assay on KB-3-1, 5.9 µM (active); in the assay with NIH3T3, 1480 nM (active); in the assay on MCC-13 it was 23500 nM (active); with MCC-26 it was 14800 nM (active); with MKL-1, 14800 nM (active). Besides, the Potency was 14800 nM (active) in the assay on MKL-2, 2640 nM (active) in the assay on UISO and 9350 nM (active) in the assay on WaGa.

With `CCC(=C(c1ccccc1)c1ccc(OCCN(C)C)cc1)c1ccccc1`, the max response in the assay with HaCat [1] is 2.08%; with KB-3-1, -16.9%; in the assay on NIH3T3 it was 1.38%. Moreover, the Potency entry in the assay on MCC-13 and with MCC-26 was “inactive” throughout.

For `CNC(=O)c1ccc(-c2cnc3ncc(Cc4ccc5ncccc5c4)n3n2)cc1F`, the max response is -3.74% and -10.2% in the assay on HaCat [1]; 3.93% and 3.42% with KB-3-1; -7.6% and -25.4% in the assay on NIH3T3. Also, in the assay on HEK293T [3], the compound was called inactive. The Potency entry with MCC-13, with MCC-26, with MKL-1, with MKL-2, in the assay with UISO and in the assay with WaGa was “inactive” throughout. Further, the Potency result in the assay on C33A, in the assay with CASKI, with Es-2, in the assay on HeLa, with Hek293T [4] and with JEG-3 was “inactive” in each case. For the same compound, the Potency result in the assay with OV90 is “inactive”.

Turning to `Clc1cccc(-c2nnnn2Cc2cccnc2)c1Cl`, the max response is 3% and -9.84% in the assay on HaCat [1]; -9.84% and -14.4% with NIH3T3. Also, in the assay on KB-3-1, the compound was called inactive. Further, the Potency result with MCC-13, in the assay with MCC-26, with MKL-1, in the assay on MKL-2, with UISO and with WaGa was “inactive” throughout. Also, the Potency result in the assay with C33A, with CASKI, in the assay on Es-2, in the assay on HeLa, with Hek293T [4] and in the assay with JEG-3 was “inactive” in each case. Further, the Potency result with OV90 was “inactive”.

Turning to `CCc1c2c(nc3ccc(O)cc13)-c1cc3c(c(=O)n1C2)COC(=O)[C@]3(O)CC`, the Potency in the assay with HaCat [1] was 58 nM (active) and 105 nM (active); in the assay with KB-3-1, 291 nM (active) and 235 nM (active); in the assay on NIH3T3 it was 731 nM (active); with MCC-13 it was 29.6 nM (active); in the assay on MCC-26, 37.2 nM (active); in the assay on MKL-1 it was 11.8 nM (active). For the same compound, the Potency with MKL-2 was 41.8 nM (active); in the assay on UISO, 20.9 nM (active); in the assay with WaGa it was 4.7 nM (active); in the assay on CAOV3, 251 nM (active); in the assay with CASKI, 126 nM (active); in the assay on Hek293T [4] it was 891 nM (active). In addition, the Potency was 8910 nM (active) with JEG-3 and 1780 nM (active) in the assay on OV90.

With `Cc1cc(Nc2cc(N3CCN(C)CC3)nc(C=Cc3ccccc3)n2)n[nH]1`, the Potency in the assay on HaCat [1] is 2700 nM (active); with KB-3-1, 3.03 µM (active); in the assay on NIH3T3 it was 6050 nM (active); in the assay with MCC-13 it was 9590 nM (active); with MCC-26 it was 9590 nM (active).

On to `COc1ccc(CC2SC(=O)NC2=O)cc1C(=O)NCc1ccc(C(F)(F)F)cc1` (stereo unspecified), for which the compound was called inactive in the assay on HaCat [1]. Further, the max response in the assay with KB-3-1 is -9.05%; in the assay on NIH3T3 it was 2.55%. In addition, the Potency entry in the assay with HACAT [2], in the assay on MCC-13, in the assay with MCC-26, in the assay on MKL-1, in the assay with MKL-2 and in the assay with UISO was “inactive” throughout. For the same compound, in the assay with WaGa, the Potency entry is “inactive”.
